aSyn 5UTR act – Activators via SNCA 5'UTR binding, MLPCN | alpha-synuclein 5'UTR reporter, activators screen | activity score, % (tested at 7.5 µM), hits read low | 300,000 tested, 7.1% active | AID 1814; in the data active = activity score below about -60%
* = called active by the depositor. These entries were drawn from the full list.

SMILES | aSyn 5UTR act
Cc1ccc(CC(=O)Nc2nc3ccccc3s2)cc1 | -96*
O=C(Nc1nnc(-c2ccccc2)s1)c1ccccc1O | -153*
O=C(N/N=C/c1cccs1)c1cc(-c2cccc3ccccc23)n[nH]1 | -104*
COc1ccc(/C=N\NC(=O)c2cccc(F)c2)cc1COc1ccccc1 | 88
CC(=O)N1CCc2cc(N=NC3=C(O)CCCC3=O)ccc21 | -100*
COc1ccc(-c2noc(-c3ccc(Br)o3)n2)cc1 | -212*
CC(C)(C)NC(=O)N1CCN(c2nc3ccc(Cl)cc3s2)CC1 | -156*
CCn1ncc(NC(=S)Nc2ccc3c(c2)OCO3)c1C(N)=O | -180*
COCCn1c(C)cc(C2=NNC(=NC3CC3)SC2)c1C | 112
O=C(O)c1ccc2cc(-c3ccccc3)[nH]c2c1 | 66
CC1CN(C(=O)c2ccc(-c3ccccc3Cl)o2)CC(C)O1 (stereo not drawn) | -64*
O=C(Nc1ccc2c(c1)OCO2)c1cccs1 | -176*
CN(C)S(=O)(=O)c1ccc(C(=O)Nc2nc3ccccc3[nH]2)cc1 | -109*
FC(F)(F)c1cnc2c(-c3ccccc3)n[nH]c2c1 | -130*
CCOC(=O)c1ccc2nc(NC(=O)c3cccs3)sc2c1 | -105*
CCOC(=O)c1c(C)[nH]c(C(=O)N/N=C\c2ccccc2Cl)c1C | -64*
CCc1ccc2[nH]c3nc(C)cc(C)c3c(=O)c2c1 | -232*
O=C(Nc1nc2ccccc2[nH]1)C12CC3CC(CC(C3)C1)C2 | -181*
Brc1ccc(-n2cnc(-c3ccccc3)c2)cc1 | -136*
Cc1nn(-c2ccccc2)c(N)c1-c1ccccc1 | -72*
O=C(NCC1CCCO1)c1ccccc1-c1nc(-c2ccc(Cl)cc2)no1 (stereo not drawn) | -74*
CN(C)c1ccc(/C=C/C(=O)c2cc(Cl)ccc2O)cc1 | -96*
Cc1ccc(-n2c(C)cc(C(=O)COc3cccnc3[N+](=O)[O-])c2C)cc1 | 64
Cc1cccc(-n2c(=S)[nH]c3c(oc4ccccc43)c2=O)c1 | -88*
c1ccc2c(CCNc3ncnc4nc[nH]c34)c[nH]c2c1 | -73*
SMILES | aSyn 5UTR act
CCCC1=[N+](CC(=O)c2ccccc2)CCn2c(C)ccc21 | -74*
Cc1c(C(=O)N2CCOCC2)sc2nc(-c3ccccc3)cn12 | -123*
O=C(Nc1ccc(N2CCOCC2)c(Cl)c1)c1ccco1 | -69*
O=C(NC(Nc1nc2ccc([N+](=O)[O-])cc2s1)(C(F)(F)F)C(F)(F)F)c1cccnc1 | 60
CC(=O)c1cc(C#N)c(SCc2ccccn2)nc1C | -114*
COCCN(CC(=O)NC1CCCCC1)C(=O)/C=C/C(=O)c1ccc(OC)cc1O | 79
O=C(CCc1nnc(CCc2c[nH]c3ccccc23)o1)NC1CCC1 | -133*
CCC(C)NC(=O)/C=C1\Sc2ccccc2NC1=O (stereo not drawn) | -74*
COc1cc(Cl)c(C)cc1NC(=O)c1ccc2c(c1)OCO2 | -84*
O=C(CSc1nnc(-c2ccc(OC(F)F)cc2)o1)N1CCOCC1 | -67*
COc1ccc(NC(=O)Nc2ccccc2SC)cc1 | -113*
COC(=O)CSc1nc2ccc(C)cc2cc1C#N | -72*
COc1cc(Cl)ccc1OCc1cc(C(=O)N2CCCC(OC)C2)no1 (stereo not drawn) | -148*
C=CCOc1ccc(C(=O)NC2CCCCC2)cc1 | -161*
COC(=O)c1ccsc1NC(=O)CCc1ccccc1 | -109*
Cc1cc(=O)[nH]c(N/N=C/c2ccc(Br)s2)n1 | -119*
N#C/C(=C(/O)c1ccco1)c1nc2ccccc2s1 | -128*
C1=Nc2ccccc2CN1c1ccccc1 | -120*
O=C(Nc1ccc2nc3n(c(=O)c2c1)CCCCC3)c1ccccc1[N+](=O)[O-] | -87*
O=C(Nc1sc2c(c1C(=O)O)CCCC2)c1ccc(F)cc1 | -94*
COc1ccc(Oc2c(Cl)cnn(-c3ccc(Cl)c(Cl)c3)c2=O)cc1 | 73
COc1ccc(C(=O)Nc2ccc(C3CC3(Cl)Cl)cc2)cc1 (stereo not drawn) | -95*
Cc1ccc(OCC(=O)Nc2ccccc2F)cc1 | -72*
CCN(CC)c1ccc(N=Cc2ccc([N+](=O)[O-])o2)cc1 | -80*
CSc1ccccc1OCc1cc(C(=O)N(C)Cc2ccncn2)no1 | -81*
SMILES | aSyn 5UTR act
CCCCNC(=O)Nc1ccc(C2SCCS2)cc1 | -91*
Cn1c(SCC(=O)c2ccccc2)nnc1-c1cccs1 | -102*
CN1CCN(C(=O)c2ccc3c(c2)NC(=O)/C(=C/c2ccccc2)S3)CC1 | -88*
CCc1ccc(-c2cc(C(=O)NCc3ccccn3)c3ccccc3n2)cc1 | -227*
Cc1ccc(NC(=O)/C=C/c2ccco2)nc1 | -63*
CCCCCC(=O)Nc1nc2ccccc2[nH]1 | -177*
O=c1c2ccc([N+](=O)[O-])cc2ncn1CCOc1ccccc1 | -69*
O=C(c1cc2cc(Br)ccc2[nH]1)N1CCc2ccccc21 | -76*
N/C(=N\OC(=O)Cc1ccccc1)c1ccccn1 | -77*
O=C1Nc2cc(Cl)c(Cl)cc2N(O)N1c1ccc(Cl)cc1 | -149*
CCOC(=O)C1(CCOC)CCN(Cc2nc(C(C)C)cs2)CC1 | -67*
CCOc1ccc(CCNC(=O)c2nnn(CC(=O)Nc3ccc(C)cc3)c2N)cc1OCC | -71*
O=C(NC1CCCC1)c1cc(-c2ccc(Cl)cc2Cl)on1 | -122*
Cc1cccc(NC(=O)c2cc([N+](=O)[O-])ccc2Cl)c1O | -85*
CCN=C1NN=C(c2c[nH]c3ccccc23)CS1 | -68*
Cc1nn(C)cc1/C=N/NC(=S)Nc1ccccc1 | -137*
NC(=Nc1ccccc1)NC(=O)c1nc(Cl)c(N)nc1N | -126*
COc1cccc(-c2cc(C(=O)N3CCCc4ccccc43)no2)c1 | -126*
CCn1ccc(C(=O)Nc2ccccc2Cl)n1 | -96*
Oc1ccc(Br)cc1-c1ccn[nH]1 | -69*
CCN(CC)Cc1c(NC(=O)c2ccccc2)sc(C)c1C | -87*
COc1ccc(C)cc1N(C(=O)COc1ccccc1)c1nc2ccccc2s1 | -92*
COC(=O)CSc1nc2cc(OC)ccc2cc1C#N | -133*
C=CCNC(=O)c1sc(-c2ccccc2)nc1C | -67*
Cc1ccc(C(=O)Nc2ccc3ncccc3c2)cc1 | 84
SMILES | aSyn 5UTR act
CN(C)/C=C/C(=O)c1ccc(Oc2ccccc2)cc1 | -136*
O=C(CNC(=O)c1ccccc1Br)N/N=C/c1cc(Br)ccc1O | 70
CC1CCc2nc(NCCO)nc(C(F)(F)F)c2C1 (stereo not drawn) | 54
N#Cc1ccccc1NC(=O)c1ccc2c(c1)OCCO2 | -94*
Cc1cc(/C=C2\SC(=S)NC2=O)c(C)n1-c1ccc(O)cc1 | -68*
COc1ccccc1NC(=O)Nc1ccc2c(c1)CCC2 | -126*
COC(=O)c1cn(C(=O)/C=C/c2ccc(OC)c(OC)c2)c2ccccc12 | -78*
O=C(Cc1cccs1)NCc1ccc2c(c1)OCO2 | -65*
OCc1cn(-c2ccccc2)nc1-c1ccc2c(c1)OCCO2 | -133*
COCC(=O)Nc1c(C(=O)Nc2ccc3c(c2)OCO3)oc2ccccc12 | -117*
CC(=O)NCc1ccc(-c2csc(-c3cccs3)n2)cc1 | -126*
COc1ccc(OCC(=O)Nc2ccc(OC)c(S(=O)(=O)N3CCCCC3)c2)cc1 | -96*
O=C(/C=C\Nc1ccc(Br)cc1)c1cccnc1 | -69*
Cc1c(/C=C/C(=O)c2cccs2)cnn1C | -125*
Nc1ccc2oc(-c3ccccc3Cl)cc(=O)c2c1O | -63*
CCN(CC)C(=O)CSC(=Nc1ccccc1F)NC#N | -109*
